About 830 (0.38%) of roughly 220,000 compounds were called active.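 How the source made its calls: active means compound inhibiting the enzyme by more than half at any dose during confirmatory dose-response retesting; inconclusive means strong single-dose inhibitors picked by rank but not retested; inactive means the rest.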 A selection follows. Results with a measured potency or affinity are listed apart. Residues, ends and D or L forms follow the SMILES beside them. *: point of attachment. Bz = O=C(c1ccccc1)*
molecular target: Leucine aminopeptidase (Plasmodium falciparum (isolate 3D7)) (UniProt Q8IL11); test: P. falciparum M17LAP inhibitors, primary screen, biochemical, fluorogenic H-Leu-NHMec substrate, 1536-well (AID 1619); details: recombinant M17LAP, H-Leu-NHMec fluorogenic kinetic assay; at 30 µM; active compounds read high;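 further: plate controls were full reaction with DMSO carrier for no effect and no enzyme background for full effect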
Sequence (Q8IL11 whole entry, looked up): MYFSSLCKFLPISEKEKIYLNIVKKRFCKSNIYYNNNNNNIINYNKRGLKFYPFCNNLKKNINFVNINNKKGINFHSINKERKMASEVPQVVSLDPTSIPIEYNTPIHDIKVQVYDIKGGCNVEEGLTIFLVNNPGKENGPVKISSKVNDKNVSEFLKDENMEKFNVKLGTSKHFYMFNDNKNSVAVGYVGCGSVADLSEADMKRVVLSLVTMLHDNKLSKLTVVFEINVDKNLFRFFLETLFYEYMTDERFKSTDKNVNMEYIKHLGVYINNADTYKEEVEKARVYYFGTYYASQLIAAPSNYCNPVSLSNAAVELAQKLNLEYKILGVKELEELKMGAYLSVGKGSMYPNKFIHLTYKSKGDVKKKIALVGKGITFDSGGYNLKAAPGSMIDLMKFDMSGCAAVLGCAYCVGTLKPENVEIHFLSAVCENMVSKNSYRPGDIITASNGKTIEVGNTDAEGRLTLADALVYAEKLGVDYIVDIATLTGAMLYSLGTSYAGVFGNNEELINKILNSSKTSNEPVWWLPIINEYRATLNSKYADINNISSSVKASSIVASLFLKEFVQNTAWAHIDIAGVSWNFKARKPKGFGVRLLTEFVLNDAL

inhibition, inactive:
Cc1ccc(S(=O)(=O)N2CCOCC2)cc1NC(=O)CN1CCN(c2ccc(O)cc2)CC1 -10.2%
Cc1nn(Cc2c(Cl)cccc2Cl)c(C)c1NC(=O)CCCn1nc(C)c([N+](=O)[O-])c1C -7.34%
CCOc1ccc(NC(=S)NN2C(C)CCCC2C)cc1 (stereo unspecified) -3.03%
C[C@@H]1NC(=O)c2cc([N+](=O)[O-])cc(I)c2OCC[C@@H](C(N)=O)NC(=O)[C@H](CCCCN)NC1=O 21.6%
CCCCC(=O)NC(=S)Nc1cccc(NC(=O)c2ccccc2)c1 2.99%
O=C(NCc1ccc2c(c1)OCO2)C1CCC(CNc2c(N3CCCC3)c(=O)c2=O)CC1 (stereo unspecified) 9.79%
Cc1noc(C)c1CSCc1ccc(Cl)cc1 2.99%
COc1ccc(-c2nc(=S)n3ccsc3n2)cc1OC -2.9%
O=C(NCc1ccccc1)N1CCN(c2ccc(F)cc2)CC1 13.1%
O=C(c1ccc(S(=O)(=O)N2CCOCC2)cc1)N1CCOCC1 -9.29%
Cc1cc(C)cc(-n2c(SCC(=O)NCc3ccc4c(c3)OCO4)nc3ccccc3c2=O)c1 19.8%
O=C1CCCC/C1=C/Nc1ccc(S(=O)(=O)Nc2ncccn2)cc1 6.19%
Cc1cc(C)nc(NS(=O)(=O)c2ccc(Br)cc2)n1 15.3%
C=CCOC(=O)c1c(C)nc2cc3c(cc2c1C)OCO3 9.48%
Cc1ccc(C(=O)CC(C(=O)O)n2cnc([N+](=O)[O-])n2)cc1 (stereo unspecified) 11.1%
O=C(NCc1cccs1)C(=O)c1cn(CC(=O)N2CCCC2)c2ccccc12 24.7%
CCN(CC)C(=O)Cn1cc(C(=O)C(=O)NCc2ccco2)c2ccccc21 25.3%
O=C(c1ccco1)c1cn(CC(=O)N2CCCCC2)c2ccccc12 33.5%
O=C(NCc1ccco1)C(=O)c1cn(CC(=O)N2CCCCC2)c2ccccc12 8.43%
Cc1ccc(N=C(NO)c2nonc2N)c(C)c1 14.3%
O=C(Cn1c(=O)oc2ccccc21)NCCc1ccccc1Cl 1.7%
NC(=S)c1ncc(C(F)(F)F)cc1Cl -12.7%
CC(C)NC(=O)c1cnc(Sc2ncc(C(F)(F)F)cc2Cl)n1C 6.92%
O=C(c1cc[n+]([O-])cc1)N1CCc2c([nH]c3ccccc23)C1c1ccccc1Cl (stereo unspecified) 15.1%
O=C(c1nc(-c2ccccc2)n(-c2ccccc2)n1)N1CCN(S(=O)(=O)c2ccccc2)CC1 -12.4%
CCOc1ccc(C(=O)NCC(=O)OCc2cc(C(C)=O)ccc2OC)cc1 3.31%
CCC(C)C(NC(=O)c1ccccc1NC(=O)c1ccco1)C(=O)NNC(=O)c1ccncc1 (stereo unspecified) 3.96%
Cc1cc(C)cc(Nc2cnn(C34CC5CC(CC(CC(=O)O)(C5)C3)C4)c(=O)c2Cl)c1 45.8%
O=C(O)C12C[C@H]3C[C@@H](C1)CC(n1ncc(N4CCN(c5ccccc5)CC4)c(Cl)c1=O)(C3)C2 36.9%
Cc1cccc(Nc2cnn(C34CC5CC(CC(CC(=O)O)(C5)C3)C4)c(=O)c2Cl)c1 39.2%
CC(=O)c1ccc(Nc2cnn(C34CC5CC(CC(CC(=O)O)(C5)C3)C4)c(=O)c2Cl)cc1 46.4%
O=C(O)C12CC3CC(C1)CC(n1ncc(N4CCN(c5ccccc5)CC4)c(Cl)c1=O)(C3)C2 61.6%
CCc1ccc(Nc2cnn(C34CC5CC(CC(CC(=O)O)(C5)C3)C4)c(=O)c2Cl)cc1 53.3%
CCOC(=O)c1csc(NC(=O)CSc2nnnn2-c2ccc(OC)c(OC)c2)n1 11.3%
COc1cccc(-n2c(SCC(=O)N3CCCCC3)nc3c([nH]c4ccccc43)c2=O)c1 -3.56%
CC(=O)NC(Cc1ccccc1)C(=O)NC1CCN(C(=O)c2ccc([N+](=O)[O-])cc2)CC1 (stereo unspecified) -3.72%
O=C(NC(Cc1ccccc1)C(=O)NC(Cc1ccccc1)C(=O)O)c1ccccc1 (stereo not drawn) (Bz-Phe-Phe-OH; configuration not given here) 45.6%
O=C(O)CCC(NC(=O)C(Cc1ccc2c(c1)OCO2)NC(=O)c1ccccc1)C(=O)O (stereo unspecified) 46.2%
O=C(O)c1ccc(COc2ccccc2/C=C2/NC(=O)N(c3cccc(Cl)c3)C2=O)cc1 7.83%
O=C(O)c1ccc(-n2cccc2/C=C2/NC(=O)N(c3ccccc3)C2=O)cc1 11.3%
CCc1noc(C)c1C(=O)Nc1nc(-c2cc(C)ccc2C)c(C)s1 -3.18%
CC1=C(C)CC(C(=O)Nc2nc(-c3ccc(F)cc3)c(C)s2)C(C(=O)O)C1 (stereo unspecified) 48.9%
CC(=O)C1=C(O)C(=O)N(Cc2ccco2)C1c1ccc(F)cc1 (stereo unspecified) 11%
CC(=O)C1=C(O)C(=O)N(Cc2ccco2)C1c1ccccc1 (stereo unspecified) 6.17%
Cc1ccc(S(=O)(=O)N2CCCC2C(=O)N2CCCCCC2)cc1 (stereo unspecified) -4.09%
COc1ccc2c(C(F)(F)F)cc(=O)oc2c1C -5.82%
CC(Sc1nc(-c2ccccc2)cs1)C(=O)Nc1ccc(Cl)cn1 (stereo unspecified) 13.8%
CC(Sc1nc(-c2ccc(F)cc2)cs1)C(=O)Nc1ccc(Cl)cn1 (stereo unspecified) 15.1%
Cn1c(=O)c(C(=O)Nc2ccccc2S(N)(=O)=O)c(O)c2ccccc21 -0.17%
COC(=O)C(C)(C)ONC(=O)Nc1ccccc1Cl -4.74%
CCN(CC)C(=O)c1ccc(N)cc1 7.5%
COc1ccc(Oc2ccc(/C=C/C(=O)c3ccc(O)cc3)cc2[N+](=O)[O-])cc1 12.4%
CC(C)(C)C1(C)OC(C(N)=O)C(C(N)=O)O1 (stereo unspecified) 8.29%
Cc1cc(=O)oc2c1c(C(F)(F)F)nn2-c1ccccc1 2.02%
CCOC(=O)C1CSC(CC(=O)Nc2ccc(Cl)cc2)C(=O)N1 (stereo unspecified) 13.4%
CCOC(=O)C1CSC(CC(=O)Nc2ccc(OC(F)(F)F)cc2)C(=O)N1 (stereo unspecified) 14%

Source: PubChem BioAssay AID1619 (SRMLSC, 2009)
